45 substances from PMC13423814 can be followed below.

Among the targets are HSPA9 (UniProt P38646); MCM2 (UniProt P49736); MCM5 (UniProt P33992); LBR (UniProt Q14739); MDH2 (UniProt P40926); HP1BP3 (UniProt Q5SSJ5); RAN (UniProt P62826); MLEC (UniProt Q14165); PDIA5 (UniProt Q14554); STT3A (UniProt P46977); STT3B (UniProt Q8TCJ2); MRTO4 (UniProt Q9UKD2); RSL24D1 (UniProt Q9UHA3); MTHFD2 (UniProt P13995); MTPAP (UniProt Q9NVV4); MYBBP1A (UniProt Q9BQG0); RPL7L1 (UniProt Q6DKI1); SERBP1 (UniProt Q8NC51); MYDGF (UniProt Q969H8); MYEF2 (UniProt Q9P2K5); MYL6 (UniProt P60660); MYO18A (UniProt Q92614); NAA15 (UniProt Q9BXJ9); NAT10 (UniProt Q9H0A0); NCAPH (UniProt Q15003); NCBP1 (UniProt Q09161); NDRG1 (UniProt Q92597); NDUFA12 (UniProt Q9UI09); NDUFS1 (UniProt P28331); NIPSNAP1 (UniProt Q9BPW8); NOC3L (UniProt Q8WTT2); NOL7 (UniProt Q9UMY1); NOLC1 (UniProt Q14978); UTP11 (UniProt Q9Y3A2); NOP16 (UniProt Q9Y3C1); NOP53 (UniProt Q9NZM5); NUCB2 (UniProt P80303); NUP160 (UniProt Q12769); NUP205 (UniProt Q92621); NUP58 (UniProt Q9BVL2); NUP93 (UniProt Q8N1F7); P4HA1 (UniProt P13674); PDIA3 (UniProt P30101); PPIB (UniProt P23284); P4HB (UniProt P07237); PA2G4 (UniProt Q9UQ80); PAM16 (UniProt Q9Y3D7); PCCB (UniProt P05166); PDAP1 (UniProt Q13442); PDIA4 (UniProt P13667); PDIA6 (UniProt Q15084); PHF5A (UniProt Q7RTV0); SF3B5 (UniProt Q9BWJ5); POLDIP2 (UniProt Q9Y2S7); POLR1E (UniProt Q9GZS1); PPIL4 (UniProt Q8WUA2); PRPF31 (UniProt Q8WWY3); PRPF8 (UniProt Q6P2Q9); USP39 (UniProt Q53GS9).

What all share (conditions): DSSO, in cells

PRPF6, O94906, sequence (O94906 whole entry): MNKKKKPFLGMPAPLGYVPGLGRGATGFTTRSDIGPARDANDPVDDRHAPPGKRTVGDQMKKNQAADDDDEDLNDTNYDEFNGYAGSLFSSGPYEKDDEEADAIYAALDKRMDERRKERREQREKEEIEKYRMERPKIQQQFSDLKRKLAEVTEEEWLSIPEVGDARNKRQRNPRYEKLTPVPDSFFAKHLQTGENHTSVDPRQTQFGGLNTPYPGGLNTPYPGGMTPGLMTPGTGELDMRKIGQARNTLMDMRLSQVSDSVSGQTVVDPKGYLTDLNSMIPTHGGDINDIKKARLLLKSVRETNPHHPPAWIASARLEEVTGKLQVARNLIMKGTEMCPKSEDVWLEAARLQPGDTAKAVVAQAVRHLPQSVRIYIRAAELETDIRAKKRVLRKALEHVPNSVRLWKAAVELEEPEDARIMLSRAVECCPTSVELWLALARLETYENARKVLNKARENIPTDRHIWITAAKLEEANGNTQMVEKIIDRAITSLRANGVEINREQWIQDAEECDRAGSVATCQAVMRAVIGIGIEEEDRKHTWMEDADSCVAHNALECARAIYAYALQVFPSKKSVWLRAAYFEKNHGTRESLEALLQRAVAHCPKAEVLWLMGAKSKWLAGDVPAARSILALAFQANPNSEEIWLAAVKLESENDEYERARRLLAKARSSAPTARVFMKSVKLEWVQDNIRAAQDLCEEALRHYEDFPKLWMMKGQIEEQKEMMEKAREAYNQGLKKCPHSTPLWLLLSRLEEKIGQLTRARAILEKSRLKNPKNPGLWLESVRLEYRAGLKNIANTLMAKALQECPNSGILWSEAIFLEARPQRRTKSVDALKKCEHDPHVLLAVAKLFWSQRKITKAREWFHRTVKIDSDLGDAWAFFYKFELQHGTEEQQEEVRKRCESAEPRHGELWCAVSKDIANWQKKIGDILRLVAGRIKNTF
P4HB, P07237, sequence (P07237 whole entry): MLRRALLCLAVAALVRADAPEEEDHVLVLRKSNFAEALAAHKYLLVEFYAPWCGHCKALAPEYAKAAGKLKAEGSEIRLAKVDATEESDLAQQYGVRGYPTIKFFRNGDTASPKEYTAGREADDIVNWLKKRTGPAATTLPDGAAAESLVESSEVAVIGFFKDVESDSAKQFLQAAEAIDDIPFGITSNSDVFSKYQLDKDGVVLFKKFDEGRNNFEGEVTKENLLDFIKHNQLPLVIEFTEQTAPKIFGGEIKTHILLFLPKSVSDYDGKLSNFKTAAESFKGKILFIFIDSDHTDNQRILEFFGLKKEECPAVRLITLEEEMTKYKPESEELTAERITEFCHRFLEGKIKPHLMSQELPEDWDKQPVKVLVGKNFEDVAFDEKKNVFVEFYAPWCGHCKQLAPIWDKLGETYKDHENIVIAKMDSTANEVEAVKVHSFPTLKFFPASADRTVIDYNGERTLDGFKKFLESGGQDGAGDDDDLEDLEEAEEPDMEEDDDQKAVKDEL
FBL, P22087, sequence (P22087 whole entry): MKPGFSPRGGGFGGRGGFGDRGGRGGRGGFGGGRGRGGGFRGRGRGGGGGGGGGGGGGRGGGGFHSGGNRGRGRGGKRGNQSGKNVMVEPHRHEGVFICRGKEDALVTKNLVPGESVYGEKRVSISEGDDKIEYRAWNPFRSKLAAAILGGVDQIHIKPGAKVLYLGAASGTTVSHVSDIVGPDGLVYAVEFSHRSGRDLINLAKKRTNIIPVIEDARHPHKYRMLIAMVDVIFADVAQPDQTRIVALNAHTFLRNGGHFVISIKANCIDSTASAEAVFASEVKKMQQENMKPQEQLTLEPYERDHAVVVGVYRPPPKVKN
RPN1, P04843, sequence (P04843 whole entry): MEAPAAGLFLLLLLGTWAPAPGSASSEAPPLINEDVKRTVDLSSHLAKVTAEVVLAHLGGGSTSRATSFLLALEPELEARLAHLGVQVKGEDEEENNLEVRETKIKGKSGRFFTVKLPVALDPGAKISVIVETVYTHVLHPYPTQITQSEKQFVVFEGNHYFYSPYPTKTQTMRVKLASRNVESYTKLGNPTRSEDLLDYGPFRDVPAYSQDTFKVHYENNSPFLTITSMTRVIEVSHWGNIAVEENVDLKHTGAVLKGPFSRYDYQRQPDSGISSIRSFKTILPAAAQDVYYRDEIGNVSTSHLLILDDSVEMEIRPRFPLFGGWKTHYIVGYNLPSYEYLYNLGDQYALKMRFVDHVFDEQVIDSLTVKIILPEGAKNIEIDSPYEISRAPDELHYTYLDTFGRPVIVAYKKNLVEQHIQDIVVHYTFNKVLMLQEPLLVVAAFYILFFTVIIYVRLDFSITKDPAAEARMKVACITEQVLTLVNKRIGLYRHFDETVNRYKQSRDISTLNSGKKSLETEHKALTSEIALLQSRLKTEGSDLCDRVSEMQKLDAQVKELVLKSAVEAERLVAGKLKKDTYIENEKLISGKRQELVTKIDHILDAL
MCM4, P33991, sequence (P33991 whole entry): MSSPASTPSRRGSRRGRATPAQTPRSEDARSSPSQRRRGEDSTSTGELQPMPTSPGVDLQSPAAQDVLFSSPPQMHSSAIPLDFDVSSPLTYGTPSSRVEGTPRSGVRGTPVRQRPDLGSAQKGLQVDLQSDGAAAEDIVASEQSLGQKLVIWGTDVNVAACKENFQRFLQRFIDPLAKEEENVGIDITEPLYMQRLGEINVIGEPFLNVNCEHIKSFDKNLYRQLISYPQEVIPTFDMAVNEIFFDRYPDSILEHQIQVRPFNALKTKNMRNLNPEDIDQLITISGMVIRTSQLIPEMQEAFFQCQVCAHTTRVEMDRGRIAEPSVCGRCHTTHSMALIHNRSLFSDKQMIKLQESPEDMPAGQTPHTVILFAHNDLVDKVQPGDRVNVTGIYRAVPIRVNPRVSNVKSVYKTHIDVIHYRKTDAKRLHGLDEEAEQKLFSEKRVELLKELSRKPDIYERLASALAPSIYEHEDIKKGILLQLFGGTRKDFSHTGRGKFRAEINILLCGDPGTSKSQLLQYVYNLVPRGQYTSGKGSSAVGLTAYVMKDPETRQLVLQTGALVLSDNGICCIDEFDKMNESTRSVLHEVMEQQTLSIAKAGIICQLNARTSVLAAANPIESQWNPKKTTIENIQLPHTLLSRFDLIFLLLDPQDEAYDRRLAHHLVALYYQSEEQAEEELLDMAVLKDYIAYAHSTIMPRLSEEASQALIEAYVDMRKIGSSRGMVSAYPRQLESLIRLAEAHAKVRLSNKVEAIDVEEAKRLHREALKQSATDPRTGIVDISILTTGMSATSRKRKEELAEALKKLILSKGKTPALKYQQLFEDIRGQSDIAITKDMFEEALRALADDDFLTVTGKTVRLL
SF3B3, Q15393, sequence (Q15393 whole entry): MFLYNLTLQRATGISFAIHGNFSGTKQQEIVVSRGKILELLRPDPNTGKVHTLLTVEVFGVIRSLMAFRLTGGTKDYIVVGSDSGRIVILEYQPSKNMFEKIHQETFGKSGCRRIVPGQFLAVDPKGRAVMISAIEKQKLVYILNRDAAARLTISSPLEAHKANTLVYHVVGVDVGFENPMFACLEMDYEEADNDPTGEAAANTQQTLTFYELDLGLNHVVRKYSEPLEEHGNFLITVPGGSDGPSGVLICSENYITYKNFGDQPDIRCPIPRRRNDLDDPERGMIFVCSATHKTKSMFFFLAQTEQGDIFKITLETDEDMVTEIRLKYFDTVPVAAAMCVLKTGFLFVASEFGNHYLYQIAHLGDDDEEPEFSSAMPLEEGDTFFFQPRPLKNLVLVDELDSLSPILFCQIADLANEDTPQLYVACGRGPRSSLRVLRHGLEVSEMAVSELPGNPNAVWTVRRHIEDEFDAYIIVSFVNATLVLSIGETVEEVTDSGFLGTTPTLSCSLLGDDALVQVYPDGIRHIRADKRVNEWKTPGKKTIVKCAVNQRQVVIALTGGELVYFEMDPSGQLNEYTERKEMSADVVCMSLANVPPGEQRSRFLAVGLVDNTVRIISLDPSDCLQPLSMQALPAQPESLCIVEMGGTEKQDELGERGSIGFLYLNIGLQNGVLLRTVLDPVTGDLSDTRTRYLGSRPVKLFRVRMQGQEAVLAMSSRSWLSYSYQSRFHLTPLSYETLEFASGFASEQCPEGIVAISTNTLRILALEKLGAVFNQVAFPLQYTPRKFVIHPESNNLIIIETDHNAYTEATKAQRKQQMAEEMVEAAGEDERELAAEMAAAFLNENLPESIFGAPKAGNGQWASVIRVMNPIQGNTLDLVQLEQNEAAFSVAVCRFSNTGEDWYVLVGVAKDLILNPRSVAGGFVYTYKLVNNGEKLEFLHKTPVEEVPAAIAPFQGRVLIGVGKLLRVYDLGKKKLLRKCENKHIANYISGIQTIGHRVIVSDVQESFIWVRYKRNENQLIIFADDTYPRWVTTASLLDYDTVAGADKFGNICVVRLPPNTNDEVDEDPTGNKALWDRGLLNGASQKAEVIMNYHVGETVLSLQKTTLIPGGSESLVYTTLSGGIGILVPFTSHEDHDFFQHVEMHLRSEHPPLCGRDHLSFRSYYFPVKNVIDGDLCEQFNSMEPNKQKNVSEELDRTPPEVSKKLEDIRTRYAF
NUCB2, sequence (P80303 whole entry): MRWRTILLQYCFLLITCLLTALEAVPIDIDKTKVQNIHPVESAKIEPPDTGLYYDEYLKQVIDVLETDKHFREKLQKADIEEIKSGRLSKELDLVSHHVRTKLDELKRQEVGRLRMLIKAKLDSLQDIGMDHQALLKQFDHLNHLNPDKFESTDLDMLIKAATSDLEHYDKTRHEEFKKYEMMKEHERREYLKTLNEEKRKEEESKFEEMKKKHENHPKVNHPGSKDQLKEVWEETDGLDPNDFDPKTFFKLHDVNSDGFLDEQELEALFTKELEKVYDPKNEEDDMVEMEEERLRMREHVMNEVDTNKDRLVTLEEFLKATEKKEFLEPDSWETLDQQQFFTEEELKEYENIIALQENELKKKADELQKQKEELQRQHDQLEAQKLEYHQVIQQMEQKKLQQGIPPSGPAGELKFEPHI
NDUFA12, sequence (Q9UI09 whole entry): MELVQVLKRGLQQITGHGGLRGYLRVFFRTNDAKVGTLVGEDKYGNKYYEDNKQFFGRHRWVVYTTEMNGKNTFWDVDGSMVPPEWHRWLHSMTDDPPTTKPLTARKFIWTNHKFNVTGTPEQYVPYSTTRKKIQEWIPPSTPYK

For LETM1, O95202, the cross-linked residues result with HSPA9 is “K587 - K625”.

For MCM4, P33991, the cross-linked residues result is “K814 - K807” in the experiment with MCM2 and “K858 - K702” in the experiment with MCM5.

In the case of LMNB2, Q03252, the cross-linked residues result with LBR is on record as “K186 - K190”.

In the case of GLUD1, P00367, the cross-linked residues entry with MDH2 is reported as “K191 - K239”.

Take PRDX3, P30048: in the experiment with MDH2, the cross-linked residues entry is “K149 - K239”.

For the substance ETHE1, O95571, the cross-linked residues entry with MDH2 is on record as “K66 - K239”.

In the case of H4C1, P62805, the cross-linked residues result in the experiment with HP1BP3 is “K32 - K149”; with LBR, “K9 - K107”; in the experiment with RAN, “K78 - K37”.

On to PDHA1, P08559, for which, in the experiment with MDH2, the cross-linked residues result is on record as “K313 - K239”.

RPN1, P04843: the cross-linked residues result in the experiment with MLEC is “K176 - K246”; with PDIA5, “K187 - K460”; with STT3A, “K258 - K695”; in the experiment with STT3B, “K258 - K773”.

In the case of GTPBP4, Q9BZE4, the cross-linked residues entry was “K187 - K163” with MRTO4 and “K522 - K128” with RSL24D1.

As for PMPCB, O75439, the cross-linked residues result in the experiment with MTHFD2 is “K219 - K286”.

In the case of LRPPRC, P42704, the cross-linked residues result in the experiment with MTPAP is given as “K868 - K571”.

With RPL27, P61353, the cross-linked residues entry with MYBBP1A is reported as “K59 - T987”; with RPL7L1, “K59 - K36”; with SERBP1 it was “K93 - K39”.

Take PRKCSH, P14314: the cross-linked residues entry with MYDGF is recorded as “K436 - K161”.

On to HNRNPM, P52272, for which the cross-linked residues entry in the experiment with MYEF2 was “K381 - K323”.

As for MYH9, P35579, the cross-linked residues result with MYL6 is given as “K1459 - K81”; with MYO18A, “K1867 - K1727”.

RPL6, Q02878: in the experiment with NAA15, the cross-linked residues entry is reported as “K100 - K590”.

As for BMS1, Q14692, the cross-linked residues result with NAT10 was “S398 - K689”.

As for SMC2, O95347, the cross-linked residues entry in the experiment with NCAPH is reported as “K177 - K152”.

With NCBP2, P52298, the cross-linked residues result with NCBP1 is “K7 - K17”.

Consider ATP1A1, P05023, for which the cross-linked residues entry with NDRG1 was “K444 - K280”.

Take NDUFA7, O95182: the cross-linked residues result with NDUFA12 was “S32 - K101”.

Take NDUFA2, O43678: the cross-linked residues entry with NDUFS1 is recorded as “K98 - K531”.

As to NIPSNAP2, O75323, the cross-linked residues result with NIPSNAP1 is “K148 - K279”.

Take DDX54, Q8TDD1: the cross-linked residues result with NOC3L is recorded as “Y763 - K436”.

For FBL, P22087, the cross-linked residues result with NOL7 is reported as “K102 - K121”; with NOLC1 it was “K102 - K647”; with UTP11 it was “K102 - K197”.

With RPL7A, P62424, the cross-linked residues entry with NOP16 is “K125 - K138”; with NOP53, “K125 - K157”; in the experiment with SERBP1 it was “K20 - K39”.

On to TMED10, P49755, for which the cross-linked residues result with NUCB2 is recorded as “K140 - K281”.

As to NUP98, P52948, the results for the cross-linked residues entry with NUP160 and in the experiment with NUP205 were “K1749 - K1096” and “K563 - K1881”, respectively.

Take NUP62, P37198: in the experiment with NUP58, the cross-linked residues result is reported as “K371 - K288”.

Consider NUP155, O75694, for which, in the experiment with NUP93, the cross-linked residues result was “K1069 - K243”.

Regarding P4HB, P07237, the cross-linked residues result is given as “K65 - K442” with P4HA1, “K71 - K494” with PDIA3 and “S32 - K186” with PPIB.

For P4HA2, O15460, the cross-linked residues entry in the experiment with P4HB is reported as “K300 - K409”.

As for RPL35, P42766, the cross-linked residues entry with PA2G4 was “K43 - K238”.

As to DNAJC19, Q96DA6, in the experiment with PAM16, the cross-linked residues entry was “K93 - K82”.

For PCCA, P05165, in the experiment with PCCB, the cross-linked residues result was “K648 - K60”.

Turning to EIF3J, O75822, the cross-linked residues result in the experiment with PDAP1 was “K117 - K172”.

For AGR2, O95994, in the experiment with PDIA4, the cross-linked residues result was “K95 - K245”.

As to EEF2, P13639, in the experiment with PDIA6, the cross-linked residues result is listed as “S48 - K150”.

As to HSP90B1, P14625, the cross-linked residues entry in the experiment with PDIA6 is on record as “K633 - K150”.

On to SF3B3, Q15393, for which the cross-linked residues result in the experiment with PHF5A is reported as “K137 - K13”; in the experiment with SF3B5, “K137 - K17”.

Turning to CLPX, O76031, the cross-linked residues entry in the experiment with POLDIP2 is “K98 - K60”.

With POLR1A, O95602, in the experiment with POLR1E, the cross-linked residues entry is reported as “K252 - K170”.

Take DHX16, O60231: the cross-linked residues entry with PPIL4 is “K291 - K212”.

Regarding PRPF6, O94906, the values for the cross-linked residues entry in the experiment with PRPF31, in the experiment with PRPF8 and in the experiment with USP39 were “K408 - K471”, “K137 - K670” and “K137 - K459”, respectively.
